Rows were chosen to be rich in hits. Some 4.1% of all compounds tested hit in one or more screens of this group.
ssDAF-12 act – S. stercoralis DAF-12 nuclear receptor activators, primary screen, cell-based, luminescence, HEK293, GRIP1 co-expression, lit1-tk-luc; Nuclear hormone receptor DAF-12 (Strongyloides stercoralis); activation, % at 6.8 µM; HEK293 ssDAF-12/GRIP1 lit1-tk-luc reporter; % of 3 µM dafachronic acid response; 1% of 370,000 active; AID 652126, 2013;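 active means activation above the mean over all tested compounds plus 3 SD, cut at about 0.9% in these data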;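 further: 0% = DMSO-only wells and 100% = 3 µM delta7-dafachronic acid wells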
hgDAF-12 ag – H. glycines DAF-12 receptor agonists, primary screen, cell-based, luminescence, HEK293, GAL4 fusion, UAS-luciferase; Nuclear hormone receptor DAF-12 (Heterodera glycines), GAL4 fusion; HEK293 GAL4-hgDAF12 UAS-luciferase reporter, agonist luminescence; normalized to butyrate control; activation, % at 6.8 µM; 1.8% of 370,000 active; AID 687014, 2013;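 active means activation above a cutoff set at the mean of all screened compounds plus 3 SD, cut at about 10% in these data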;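 further: 0% = DMSO wells and 100% = sodium butyrate wells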
hcDAF-12 act – H. contortus DAF-12 nuclear receptor activators, primary screen, cell-based, luminescence, HEK293, lit1-tk-luc reporter. HEK293 hcDAF-12 lit1-tk-luc reporter; 0% DMSO, 100% Δ7-dafachronic acid. activation, % at 6.8 µM. 1.4% of 370,000 active;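 active means activation above the mean of all tested compounds plus 3 SD, cut at about 5.5% in these data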;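 further: 100% = response to 3 µM Δ7-dafachronic acid high control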
DAX1 inh-1 – DAX1 (NR0B1) inhibitors on StAR promoter, primary screen, cell-based, luminescence, SF-1 (NR5A1), full-length DAX-1; inhibition, % at 6.8 µM; 1.1% of 370,000 active; HEK293T StAR-luciferase reporter, SF-1/DAX-1 repression relief;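 active means inhibition above the mean over all tested compounds plus 3 SD, cut at about 3.6% in these data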;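 further: 0% = DAX-1 cells with DMSO and 100% = cells lacking DAX-1 with DMSO; higher inhibition means more luminescence from relief of DAX-1 repression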
DAX1 inh-2 – DAX1 (NR0B1) inhibitors, primary screen, cell-based, HEK293, Gal4-DAX1, luciferase luminescence. Nuclear receptor subfamily 0 group B member 1 (Homo sapiens), P51843. HEK293 Gal4-DAX1 luciferase reporter. inhibition, % at 6.75 µM. 0.99% of 340,000 active. AID 504766, 2011;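 active means inhibition above the mean over all tested compounds plus 3 SD, cut at about 4.2% in these data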;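 further: 0% = DAX1-transfected cells with DMSO and 100% = empty-vector control cells with DMSO; inhibition shows as a rise in luminescence from relieved DAX1 repression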
Target sequence (P51843 207-470 limits assumed): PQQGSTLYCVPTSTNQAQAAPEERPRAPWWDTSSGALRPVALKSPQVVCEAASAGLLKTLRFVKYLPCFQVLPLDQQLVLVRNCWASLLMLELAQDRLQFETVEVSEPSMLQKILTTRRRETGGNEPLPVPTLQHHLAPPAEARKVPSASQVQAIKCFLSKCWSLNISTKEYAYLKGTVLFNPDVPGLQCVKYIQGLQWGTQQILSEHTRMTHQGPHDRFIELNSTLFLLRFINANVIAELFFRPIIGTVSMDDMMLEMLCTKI
LXR ag – LXR agonists, Gal4 luciferase reporter, confirmation, counter-screen for hcDAF-12 agonist project, cell-based, luminescence, HEK293, H. contortus campaign | shares compounds with hcDAF-12 act | HEK293 Gal4-LXR tk-luc reporter, 24 h; normalized: DMSO 0%, positive control 100% | activation, % at 6.8 µM | 3,400 tested, under 10 active | AID 743027, 2013;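 active means mean percent activation of the reporter above a cutoff set as the average over tested compounds plus their standard deviation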
hcDAF12 conf – H. contortus DAF-12 receptor agonists, confirmation, cell-based, luminescence, HEK293, lit1-tk-luc, triplicate | shares compounds with hcDAF-12 act | HEK293 hcDAF-12 lit1-tk-luc reporter; % of Δ7-dafachronic acid response | activation, % at 6.8 µM | 61% of 3,400 active;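 active means mean activation across triplicate tests above the threshold derived from the earlier primary screen, cut at about 5.5% in these data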;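 further: 0% = DMSO only wells and 100% = 3 µM Δ7-dafachronic acid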
* marks the source's active call; other numbers are inactive results.

How did O=C(Nc1nc(-c2nc3ccccc3s2)cs1)C1COc2ccccc2O1 (configuration not stated) do in these assays?
ssDAF-12 act: -1; hgDAF-12 ag: 3; hcDAF-12 act: 4; DAX1 inh-1: 1; DAX1 inh-2: 2

What do the screens show for `COC(=O)c1ccc2nc(-c3ccc(Cl)cc3)c(Cc3ccccc3OC)n2c1`?
ssDAF-12 act: -1; hgDAF-12 ag: 0; hcDAF-12 act: -1; DAX1 inh-1: 0

What do the screens show for `N#CC1(c2ccc(NC(=O)c3ccccc3F)cc2)CCCC1`?
ssDAF-12 act: 0; hgDAF-12 ag: 23*; hcDAF-12 act: 6.9*; DAX1 inh-1: 3; DAX1 inh-2: 0; LXR ag: 2; hcDAF12 conf: 6.6*

Results for CCOC(=O)n1ccc(C(=O)Nc2ccccc2F)n1 ?
ssDAF-12 act: -1; hgDAF-12 ag: 5; hcDAF-12 act: 0; DAX1 inh-1: 1; DAX1 inh-2: 0

Results for C#CCNC(=O)C[C@@H]1C[C@@]2(C(=O)OC)CCCCC=C2N(Cc2ccco2)C1=O ?
ssDAF-12 act: -2; hgDAF-12 ag: 3; hcDAF-12 act: -1; DAX1 inh-1: -1

What do the screens show for `Cc1cc(Br)cn2c(Cc3ccccc3C(F)(F)F)c(-c3cccc(Br)c3)nc12`?
ssDAF-12 act: -1; hgDAF-12 ag: -4; hcDAF-12 act: -1; DAX1 inh-1: -1

Results for C[C@H](CO)N1C[C@H](C)[C@@H](CN(C)S(=O)(=O)c2ccc(-c3ccccc3)cc2)OCc2cn(nn2)CCCC1=O ?
ssDAF-12 act: -1; hgDAF-12 ag: 2; hcDAF-12 act: -2; DAX1 inh-1: -2; DAX1 inh-2: 0

Results for CCOc1ccc(N(CC(=O)N2CCCCCC2)S(=O)(=O)c2ccc(C)cc2)cc1 ?
ssDAF-12 act: -1; hgDAF-12 ag: 1; hcDAF-12 act: 0; DAX1 inh-1: -3; DAX1 inh-2: 2

Results for CC(=O)Nc1cccc2ccc(O)cc12 ?
ssDAF-12 act: -1; hgDAF-12 ag: -1; hcDAF-12 act: 6.7*; DAX1 inh-1: 2; DAX1 inh-2: -1; LXR ag: 0; hcDAF12 conf: 3

What do the screens show for `Cc1ccc2nc(-c3ccc(NC(=O)COC(=O)c4ccc([N+](=O)[O-])o4)cc3)sc2c1`?
ssDAF-12 act: 1.3*; hgDAF-12 ag: 23*; hcDAF-12 act: 7.4*; DAX1 inh-1: 4.0*; DAX1 inh-2: 2; LXR ag: 2; hcDAF12 conf: 8.8*

What do the screens show for `O=C(CNS(=O)(=O)c1cccs1)N1CCCCC1`?
ssDAF-12 act: -1; hgDAF-12 ag: 0; hcDAF-12 act: 0; DAX1 inh-1: 0; DAX1 inh-2: 0

Results for COCCN1C(=O)CSCC1(C)C(=O)NC(C)C (configuration not stated) ?
ssDAF-12 act: -1; hgDAF-12 ag: 1; hcDAF-12 act: -2; DAX1 inh-1: 0

What do the screens show for `CN(C)c1nc(N)nc(-c2nc3ccccc3s2)n1`?
ssDAF-12 act: 1.6*; hgDAF-12 ag: 11*; hcDAF-12 act: 9.3*; DAX1 inh-1: 3; DAX1 inh-2: 3; LXR ag: 2; hcDAF12 conf: 16*

Results for CCOc1ccc(C(=O)NCCc2ccccc2)cc1 ?
ssDAF-12 act: 0; hgDAF-12 ag: 7; hcDAF-12 act: 6.6*; DAX1 inh-1: 5.7*; DAX1 inh-2: -2; LXR ag: 1; hcDAF12 conf: 9.2*

Results for Cc1ccccc1N=Nc1c(O)[nH]c2ccccc12 ?
ssDAF-12 act: 2.2*; hgDAF-12 ag: 11*; hcDAF-12 act: 6.6*; DAX1 inh-1: 0; LXR ag: 1; hcDAF12 conf: 16*

How did Oc1ccccc1-c1nc(N2CCN(Cc3ccccc3)CC2)c2ccccc2n1 do in these assays?
ssDAF-12 act: 0; hgDAF-12 ag: 6; hcDAF-12 act: 8.5*; DAX1 inh-1: 0; DAX1 inh-2: -1; LXR ag: 0; hcDAF12 conf: 4

What do the screens show for `CC(=O)C1CCCN(C(=O)c2ccc3oc(CCc4ccccc4)nc3c2)C1` (configuration not stated)?
ssDAF-12 act: 1; hgDAF-12 ag: 4; hcDAF-12 act: 7.0*; DAX1 inh-1: 3.9*; DAX1 inh-2: 1; LXR ag: 0; hcDAF12 conf: 3

What do the screens show for `CN(C)CCCN(C(=O)c1ccc2ccccc2c1)c1nc2cc3c(cc2s1)OCO3`?
ssDAF-12 act: -1; hgDAF-12 ag: 0; hcDAF-12 act: -2; DAX1 inh-1: 3; DAX1 inh-2: 0

What do the screens show for `COc1ccc(/C=[N+](\[O-])C2N(c3ccccc3)C(=S)SC2(C)C)cc1OC` (configuration not stated)?
ssDAF-12 act: -1; hgDAF-12 ag: 3; hcDAF-12 act: 9.3*; DAX1 inh-1: 0; DAX1 inh-2: 2; LXR ag: 0; hcDAF12 conf: 0

What do the screens show for `O=C(CSc1nnc(-c2ccccc2)n1Cc1ccco1)Nc1ccc(OCc2ccccc2)cc1`?
ssDAF-12 act: -1; hgDAF-12 ag: 3; hcDAF-12 act: -2; DAX1 inh-1: -1

What do the screens show for `Cc1c(-c2nc(-c3ccc(C(F)(F)F)cc3)no2)n(C)oc1=O`?
ssDAF-12 act: 0; hgDAF-12 ag: 9; hcDAF-12 act: 9.5*; DAX1 inh-1: 2; LXR ag: 1; hcDAF12 conf: 7.9*

How did COC(=O)c1ccccc1NC(=S)NC(=O)c1ccc(C)cc1 do in these assays?
ssDAF-12 act: 0; hgDAF-12 ag: 10; hcDAF-12 act: 7.4*; DAX1 inh-1: 1; DAX1 inh-2: 0; LXR ag: 0; hcDAF12 conf: 4

How did O=C1Nc2c(Cl)cc(Cl)cc2C12Nc1ccccc1S2 (configuration not stated) do in these assays?
ssDAF-12 act: 1; hgDAF-12 ag: 6; hcDAF-12 act: 3; DAX1 inh-1: 1

What do the screens show for `O=C(NCc1ccccc1)C(c1ccccc1)n1c(=O)c(-c2ccco2)nc2ccccc21` (configuration not stated)?
ssDAF-12 act: -1; hgDAF-12 ag: -2; hcDAF-12 act: -2; DAX1 inh-1: 0
